# Assay outcomes deposited in PubChem BioAssay by National Center for Advancing Translational Sciences (NCATS).
# ALOX12 inhib – blocks human 12-lipoxygenase activity. P18054. purified 12-hLO, xylenol orange hydroperoxide absorbance. Potency, µM (highest dose often 57.1 µM), inactives show at the highest dose activity change, negative = inhibition, hits mostly inhibitors. 150,000 compounds, 0.12% hits; also: potency is read from the fitted curve at half-maximal effect; nearly all actives have a fitted effect of over 55% in size
# Target sequence (P18054 whole entry, looked up): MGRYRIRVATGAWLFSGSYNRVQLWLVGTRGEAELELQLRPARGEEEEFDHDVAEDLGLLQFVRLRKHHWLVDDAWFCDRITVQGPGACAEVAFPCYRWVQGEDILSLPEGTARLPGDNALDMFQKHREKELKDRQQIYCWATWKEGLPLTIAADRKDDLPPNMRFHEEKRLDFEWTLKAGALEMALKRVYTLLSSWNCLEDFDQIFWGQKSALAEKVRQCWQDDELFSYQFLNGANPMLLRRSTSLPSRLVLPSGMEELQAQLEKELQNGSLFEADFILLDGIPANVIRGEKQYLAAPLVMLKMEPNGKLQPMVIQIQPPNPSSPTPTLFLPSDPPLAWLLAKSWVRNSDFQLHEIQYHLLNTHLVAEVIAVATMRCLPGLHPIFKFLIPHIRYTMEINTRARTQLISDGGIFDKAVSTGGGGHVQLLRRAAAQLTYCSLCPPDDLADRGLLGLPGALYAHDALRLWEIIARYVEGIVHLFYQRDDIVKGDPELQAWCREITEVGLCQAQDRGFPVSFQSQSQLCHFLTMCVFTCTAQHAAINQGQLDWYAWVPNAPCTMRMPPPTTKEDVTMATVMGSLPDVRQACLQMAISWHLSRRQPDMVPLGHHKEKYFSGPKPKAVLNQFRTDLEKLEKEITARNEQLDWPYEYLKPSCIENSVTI
#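 Purified human 12hLO (150 nM), preincubated 15 min with compound, then 40 uM arachidonic acid for 30 min, room temperature, Hepes pH 7.0 with 0.01% Triton X-100. Hydroperoxide detected by ferrous iron/xylenol orange; 573/405 nm absorbance ratio gives reaction progress.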
# PNC inhibitor – inhibitors of perinucleolar compartment assembly; PC3M PTB-GFP, PNC prevalence imaging, 16 h; active compounds read low; 140,000 compounds, 3.1% hits; activity change (PNC), negative = inhibition, % at 10 µM;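 active = readout at or below -70, meaning at least 70% loss of cells showing the perinucleolar compartment, a nuclear body marking cancer cells; inconclusive = readout between -30 and a set limit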;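 also: plate controls were DMSO wells for no effect and camptothecin positive control wells for full effect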
#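 Read-out is percentage of cells bearing a perinucleolar compartment, from automated 20x imaging of fixed, Hoechst-stained PC3M PTB-GFP cells. Cells were seeded 4 h, then exposed 16 h to compound (23 nl of library stock) in duplicate plates.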
# 15-hLO-2 inh – blocks human 15-lipoxygenase 2 activity | O15296 | purified 15hLO-2, xylenol orange hydroperoxide absorbance | Potency, µM (titrated, usually from 57.1 µM), without a hit: top-dose activity change, negative = inhibition, actives largely listed as inhibitors | 110,000 compounds, 0.56% hits | AID 881; also: potency is read from the fitted curve at half-maximal effect; nearly all actives have a fitted effect of over 60% in size
#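 Purified human 15hLO-2 (50 nM final) preincubated with compounds 15 min at room temperature in 25 mM Hepes pH 7.5, 0.01% Triton X-100, then 45 uM arachidonic acid added for 90 min; hydroperoxide detected via ferrous/xylenol orange, 573/405 nm absorbance ratio.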
# Active calls of the source: *; ? = inconclusive; / = no result given; [ ] = remark or other dose. In the library only some 3.2% were active in any assay of this set; here they are far more common. Unless noted, calls follow the shape of the dose curve; as a rule, active = well fitted curve in the direction sought with a large enough effect; inconclusive = small, poorly fitted or top-dose-only effect, or another doubt; inactive = no such curve, though single readings can be large; an effect the other way counts as inactive or inconclusive. Unless noted, % is scaled to controls: 0 for no effect and ±100 for the full control effect.
SMILES,ALOX12 inhib,PNC inhibitor,15-hLO-2 inh
CC1Cc2nc(SCC(=O)N3CCCc4ccccc43)n(C)c(=O)c2S1 (stereo unspecified),-6.8%,33.6,/
CCCCn1c(-c2ccco2)nc2ccccc2c1=O,-2.4%,-16.2,1.6%
Nc1nc(CN2CCN(c3ccccc3F)CC2)nc(Nc2ccccc2)n1,-6.8%,?,22.1%
COc1ccccc1N(CC(=O)NC(C)(C)C)S(=O)(=O)c1cccs1,1.0%,33.6,/
Cc1onc(-c2ccccc2Cl)c1C(=O)Nc1nnc(-c2cccc([N+](=O)[O-])c2)s1,-5.1%,-108.4*,?
Cc1ccc(/C=C/C(=O)O)cc1S(=O)(=O)N(CCO)CCO,3.5%,-103.1*,/
Cc1ccc(S(=O)(=O)/N=c2\sccn2C)cc1,4.1%,99.2,14.2%
Oc1ccc(N=C/C=C/c2cccc(Br)c2)cc1-c1nc2ccccc2s1,-28.0%,-19.0,/
CCO[P@]1(=O)OC[C@@H]2O[C@H](n3cnc4c(N)ncnc43)[C@H](O)[C@@H]2O1,-3.0%[11.4 µM],/,-2.8%[11.4 µM]
O=c1cc(-c2ccccc2)nc2nc(SCc3ccccc3)[nH]n12,-2.2%,?,-0.6%
CC(=O)CC(=O)Nc1ccccc1,-1.0%,/,-4.3%
Cc1ccc(S(=O)(=O)Cc2ccc(C(=O)N3CCCCCC3)o2)cc1,-3.8%,-7.5,-0.7%
COCCN(C(=O)COc1ccc(Cl)cc1)c1nnc(-c2cccnc2)s1,-2.6%,-100.0*,/
Cc1nc2nc(-c3ccccc3)cc(=O)n2[nH]1,-3.8%,?,-4.3%
CCOC(=O)c1c2ccc(OCC(=O)N/N=C/c3ccc(C)cc3)cc2n2ccccc12,-4.8%,35.1,15.8µM*
CC1(C)NC(=O)N(c2ccccc2Cl)C1(C)NO (stereo unspecified),-1.6%,-21.2,2.3%
CCC(NC(=O)/C(=C\c1ccc2c(c1)OCO2)NC(C)=O)C(=O)O (stereo unspecified),2.8%,-125.2*,/
O=C(CC(C(=O)N1CCc2ccccc21)n1ccnc1)N1CCc2ccccc2C1 (stereo unspecified),-7.2%,5.6,61.3%
O=C1CCN(S(=O)(=O)c2ccccc2)C2CCCCC12 (stereo unspecified),-0.1%,-86.5*,0.7%
Cc1cccc(OCCNC(=O)c2cncc(Br)c2)c1,2.1%,173.9,/
Cc1c(C(=O)OCCOC(C)C)[nH]c2c1C(=O)CC(C)(C)C2,-0.7%,-2.2,0.2%
CCCCCCCCCCCCOCC1CO1 (stereo unspecified),1.4%,/,-5.6%
CNC(=O)c1ccc(OCc2ccccc2)c(OC)c1,2.7%,-106.5*,2.9%
CCOC(=O)N1CCC(NC(=O)CCC(=O)c2ccccc2)CC1,0.1%,?,4.5%
COCCCN1CN(Cc2ccccc2)CNC1=S,1.3%,-92.0*,/
SMILES,ALOX12 inhib,PNC inhibitor,15-hLO-2 inh
O=C(CN1CCN(CC(=O)Nc2ccccc2Cl)CC1)Nc1ccc2c(c1)OCCO2,-5.8%,-100.0*,-14.7%
CCCCN(CCCC)C(=O)c1ccccc1NC(=O)CN1C(=O)c2ccccc2C1=O,4.9%,42.5,-0.4%
Cc1ccc(NC(=O)Cn2cnc3c(cnn3C(C)(C)C)c2=O)cc1,0.2%,-100.0*,-6.8%
Cc1cc(C(=O)Nc2nc3c(s2)CCCC3)no1,1.3%,-106.7*,1.7%
Oc1cc2c(c(Cl)c1O)CCNC[C@H]2c1ccccc1,-8.9%,/,?
N=C1CCCN1CC(=O)c1ccc(Br)cc1,2.8%,-11.0,/
[O-][n+]1c(CN2CCCCC2)nc2cccc3c2c1-c1ccccc1-3,-9.2%[11.4 µM],/,4.0%[11.4 µM]
O=C(c1cccc(F)c1)N1CCC[C@@]2(CCN(c3ccncc3)C2)C1,2.6%,/,5.0%
CC(NC(=O)/C=C/c1ccc(Br)cc1)c1ccccc1 (stereo unspecified),-1.2%,-84.2*,/
CN1CCCN=C1/C=C\c1cccs1,-0.8%[25.6 µM],/,-0.1%[25.6 µM]
CCc1ccc2[nH]c(=O)c(CN(CCCN3CCOCC3)C(=O)Nc3ccc(F)cc3)cc2c1,-5.5%,18.8,57.0%
COCCCNC(=O)C1CCCN(S(=O)(=O)c2ccc(C)cc2)C1 (stereo unspecified),-0.6%,-100.0*,/
CCC1CCCCN1Cc1nc2c(c(=O)n(C)c(=O)n2C)n1CCC(C)C (stereo unspecified),-3.1%,-17.7,3.9%
CCOC(=O)C1CCN(C(=O)CSc2ccc(Cl)cc2)CC1,2.4%,-100.0*,/
O=C(CSc1nnc(-c2cccnc2)s1)Nc1ccc(C(=O)O)cc1,-1.5%,?,/
CCSC(C)CC1C/C(=N/O)c2c(CC)noc2C1 (stereo unspecified),-6.0%,-86.0*,-17.6%
Cc1ccc(C(=O)ONc2ccc(N=O)cc2)cc1,-1.0%,-117.0*,-1.5%
Cc1ccc(S(=O)(=O)N2CCCC(C(=O)NC3=NCCS3)C2)cc1 (stereo unspecified),-3.8%,-102.6*,5.9%
O=C(Nc1c2c(nc3ccccc13)CCCC2)c1ccccc1Cl,-4.5%,-27.6,/
CCOc1cc(NC(=O)c2cnccn2)c(OCC)cc1NC(=O)c1ccc(OC)cc1,-1.7%,-4.6,-5.5%
O=C(Nc1ccc(Cl)c(Cl)c1)N(CCCN1CCOCC1)Cc1cccs1,-7.8%,26.6,45.1%
COCCOC(=O)c1[nH]c2c(c1C)C(=O)CC(c1ccc(N(C)C)cc1)C2 (stereo unspecified),0.3%,?,0.4%
O=C(CSCC(=O)N1CCCc2ccccc21)Nc1nc(-c2ccccc2)cs1,-1.6%,8.1,/
COc1ccc(-c2c[n+]3c(n2-c2ccccc2)CCCCC3)cc1,-0.5%,-22.4,/
CCOc1ccccc1Nc1nnc(SCC(=O)Nc2cccc(S(=O)(=O)NC3=NCCCCC3)c2)s1,-0.5%,-25.6,/
SMILES,ALOX12 inhib,PNC inhibitor,15-hLO-2 inh
O[C@@H](c1cc([C@@]23C[C@H]4CC[C@@H]2C[C@H](C4)C3)nc2c(Cl)cc(Cl)cc12)[C@@H]1CCCCN1,-7.6%[11.4 µM],/,11.8%[11.4 µM]
CCCn1c(C)nc2c(NCCN(C(C)C)C(C)C)nc(C)nc21,0.9%,/,13.6%
COc1ccc(CC(=O)c2ccc(OC)c(OC)c2)cc1,-4.5%,-12.7,/
Cc1ccc(C(=O)Nc2c3c(nn2C(C)(C)C)CS(=O)(=O)C3)cc1C,4.7%,13.2,-0.3%
CC(C)c1cc(Nc2cccc(O)c2)cc(C(C)C)c1O,?,17.2,12.6µM*
O=C(c1c(O)c2ccc(Cl)cc2[nH]c1=O)C1CC1,-1.6%,/,21.1%
O=C(NN=C1CCCC1)c1cccs1,-0.3%,10.7,/
N#CCCN(C(=O)Nc1ccc(Cl)c(Cl)c1)c1ccccc1,-2.6%,?,/
CCCCC[C@H](O)/C=C/C1=C(CCCCCCC(=O)O)C(=O)CC1,-4.7%,-114.6*,/
CCCCCCc1c(C[C@H](N)C(=O)O)o[nH]c1=O,0.9%,/,9.8%
CC(C)C1C(C#N)=C(N)Oc2n[nH]c(C(C)(C)C)c21 (stereo unspecified),-6.8%,?,4.2%
c1ccc(Cn2ncc3c(NCc4ccco4)ncnc32)cc1,-8.9%,-105.1*,-0.5%
O=C(c1ccco1)N1CCN(CC(O)COc2ccc3oc4ccccc4c3c2)CC1 (stereo unspecified),-2.8%,-92.6*,36.7%
S=C(c1cn(CCOc2ccccc2)c2ccccc12)N1CCCC1,-27.0%,-6.5,?
